Bioassay records deposited in PubChem BioAssay by several laboratories.
Many of the other results were omitted from the sample, so hits are more common in it than they were.
PKA kinase inh – inhibitors of human PKA kinase activity, primary screen, biochemical, ATP-depletion luminescence, Kemptide substrate; cAMP-dependent protein kinase catalytic subunit alpha (Homo sapiens), P17612; PKA Kemptide phosphorylation, Kinase-Glo ATP luminescence; inhibition, % at 6 µM; actives 0.1% (n = 65,000); AID 524, 2006;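 active = inhibition above the screen-wide mean inhibition plus 3 SD, cut at about 21% in these data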
ROCK2 blocker – inhibitors of human ROCK2 kinase, primary screen, biochemical, high-throughput, luminescence; purified ROCK2, Kinase-Glo ATP depletion luminescence; inhibition, % at 6 µM; actives 0.35% (n = 60,000); AID 604, 2007;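 active = inhibition above the screen-wide mean inhibition plus 3 SD, cut at about 18% in these data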;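 note: plate controls were DMSO wells for no effect and Y-27632 control wells after no-enzyme background subtraction for full effect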
Target sequence (O75116 whole entry, looked up): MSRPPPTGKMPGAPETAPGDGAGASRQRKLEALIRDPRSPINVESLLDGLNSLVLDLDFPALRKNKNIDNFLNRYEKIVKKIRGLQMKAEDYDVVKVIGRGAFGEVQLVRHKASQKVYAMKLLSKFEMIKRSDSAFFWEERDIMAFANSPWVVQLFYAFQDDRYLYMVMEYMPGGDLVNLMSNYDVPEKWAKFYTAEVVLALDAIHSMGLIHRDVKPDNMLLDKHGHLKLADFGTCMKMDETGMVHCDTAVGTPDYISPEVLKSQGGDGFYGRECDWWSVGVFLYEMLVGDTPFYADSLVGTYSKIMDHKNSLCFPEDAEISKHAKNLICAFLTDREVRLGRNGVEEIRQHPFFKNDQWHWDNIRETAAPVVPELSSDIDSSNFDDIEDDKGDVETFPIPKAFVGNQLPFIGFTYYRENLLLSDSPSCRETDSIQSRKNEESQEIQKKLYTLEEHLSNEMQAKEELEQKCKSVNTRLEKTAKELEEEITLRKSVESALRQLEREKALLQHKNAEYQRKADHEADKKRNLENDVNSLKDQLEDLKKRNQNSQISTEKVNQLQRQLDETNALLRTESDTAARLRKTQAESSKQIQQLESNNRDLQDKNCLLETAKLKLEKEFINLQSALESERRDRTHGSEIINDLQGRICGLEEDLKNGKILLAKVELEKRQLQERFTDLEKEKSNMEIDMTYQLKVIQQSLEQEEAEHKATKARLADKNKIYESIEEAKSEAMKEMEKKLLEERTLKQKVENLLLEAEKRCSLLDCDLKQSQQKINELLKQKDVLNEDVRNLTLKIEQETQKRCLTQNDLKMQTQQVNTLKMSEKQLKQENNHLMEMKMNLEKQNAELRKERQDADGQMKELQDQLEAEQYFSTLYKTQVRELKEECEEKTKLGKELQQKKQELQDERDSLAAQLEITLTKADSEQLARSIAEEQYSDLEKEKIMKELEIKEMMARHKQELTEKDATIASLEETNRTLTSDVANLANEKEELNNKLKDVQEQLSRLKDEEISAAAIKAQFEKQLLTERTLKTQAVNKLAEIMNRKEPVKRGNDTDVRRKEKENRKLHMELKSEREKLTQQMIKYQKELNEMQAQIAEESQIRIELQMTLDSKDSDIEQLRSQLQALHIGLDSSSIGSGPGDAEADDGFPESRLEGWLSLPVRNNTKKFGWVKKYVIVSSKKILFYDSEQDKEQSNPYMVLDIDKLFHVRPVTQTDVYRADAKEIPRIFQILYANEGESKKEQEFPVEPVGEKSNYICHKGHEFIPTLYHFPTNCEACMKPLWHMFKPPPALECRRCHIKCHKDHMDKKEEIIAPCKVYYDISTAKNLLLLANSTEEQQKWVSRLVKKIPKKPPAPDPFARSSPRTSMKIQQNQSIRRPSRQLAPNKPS
hDAT+cocaine – changed hDAT dopamine uptake under cocaine IC80, either direction, primary screen, cocaine antagonist project, cell-based, LLC-PK1 hDAT, [14C]-dopamine uptake, MLSMR; Sodium-dependent dopamine transporter (Homo sapiens), Q01959; LLC-PK1 hDAT cells, [14C]-dopamine uptake with cocaine IC80; actives deviate in either direction; B-score at 10 µM; actives 1.3% (n = 110,000); AID 449768, 2010;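 active = Z score or B-score, a plate-position-corrected score, falls beyond the plate's 99.7% confidence bounds, in either direction; inactive = both scores lie inside the 99.7% bounds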;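 note: scored against the spread of the other compound wells on the same plate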
D1 allo mod – D1 CRE-luciferase signal change, two-sided – cell-based, HEK293 D1, dopamine EC30, D1 allosteric modulator project, primary screen | dopamine EC30 potentiation; actives deviate in either direction | actives 5.9% (n = 58,000) | D(1A) dopamine receptor (Homo sapiens), P21728 | B-score at 10 µM;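 active = luminescence count or its row- and column-corrected plate score outside the 99.7% band of the plate's sample wells, on either side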
D1 mod confirm – D1 receptor positive allosteric modulators, retest, confirmation, cell-based, HEK293 D1, CRE-luciferase, duplicate | AID 642, 2007 | dopamine EC30 potentiation; active compounds read high | actives 88% (n = 2,200) | luminescence at 10 µM | shares compounds with D1 allo mod;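 active = luminescence in either of two replicates above the same-plate mean plus 3 SD of the low-dose dopamine control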
D1 ag no DA – D1 receptor agonism without dopamine, confirmation, mechanism study for D1 allosteric modulator project, cell-based, HEK293 D1, CRE-luciferase, secondary assay 1; AID 646, 2007; luminescence at 10 µM; luminescence, no dopamine; active compounds read high; actives 0.8% (n = 1,900); shares compounds with D1 allo mod; in the data active = luminescence above about 3900
Isoprot counter – counter-screen for D1 modulators: isoproterenol response in HEK293 cells; shares compounds with D1 allo mod; HEK293 D1 CRE-luciferase, isoproterenol EC30 counter-screen; calls only at 10 µM; actives 63% (n = 2,200);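 active = luminescence in either replicate above plate mean of wells with a partly effective reference agonist dose plus 3 SD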;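 note: isoproterenol raises cAMP through native beta-adrenoceptor Gs so signal bypasses D1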
An asterisk follows results filed as active; i = inactive; . = not tested or not shown; + = active, no number.

SMILES	PKA kinase inh	ROCK2 blocker	hDAT+cocaine	D1 allo mod	D1 mod confirm	D1 ag no DA	Isoprot counter
Cc1ccc(S(=O)(=O)N2C(=O)CCC2C(=O)Nn2cnnc2)cc1 (stereo not given)	.	.	-1.54	.	.	.	.
CC1CN(c2ncnc3c2oc2ccccc23)CC(C)O1 (stereo not given)	5.1	-0.8	-0.176	5.57*	12424*	1820	+
O=C(COc1cccc2ccccc12)N1c2ccccc2CCc2ccccc21	.	.	2.26	.	.	.	.
COC(=O)CSc1nnc(-c2ccoc2C)n1-c1ccc(C)cc1	1.2	5.4	0.229	1.14	.	.	.
CCOC(=O)C(CC)(CC)/C(C)=N/NC(=O)CC#N	.	.	-1.48	.	.	.	.
CCOC(=O)CSc1nnc(-c2ccco2)n1-c1ccc(C)cc1	-1.8	0.0	0.0156	4.29*	5532	.	+
O=C(Nc1cccnc1)Nc1ccccn1	10.1	3.7	-0.363	0.712	.	.	.
O=C1OCCC1Sc1ncnc2sc3c(c12)CCC3 (stereo not given)	4.0	-1.0	-0.679	5.19*	7272*	1564	i
COc1cccc(-n2c(SCc3c(C)noc3C)nnc2-c2cccc(S(=O)(=O)N(C)C)c2)c1	5.7	6.5	-0.134	9.09*	12244*	1492	+
COc1ccc2c(c1OC)C(=O)N(c1cccc(C)c1)C2=O	-5.3	-3.9	-0.406	4.6*	10596*	1716	+
COc1ccc(N2CCN(Cc3nc4c(c(=O)n(C)c(=O)n4C)n3CCc3ccccc3)CC2)cc1	4.2	4.6	-1.44	3.54*	7060	1804	+
COc1ccc(C2CC(C(F)(F)F)n3ncc(C(=O)NCc4cccnc4)c3N2)cc1OC (stereo not given)	4.8	-2.8	0.528	9.78*	18500*	1632	+
COC(=O)c1sc2ccccc2c1NC(=O)c1cccs1	-6.5	-5.0	-0.649	18.8*	20828*	1756	+
Cc1ccc(NC(=O)Nc2ncccc2C)cc1	.	.	0.292	.	.	.	.
COc1ccc(S(=O)(=O)n2nc(-c3cc(OC)c(OC)c(OC)c3)cc2N)cc1OC	4.5	4.8	-0.343	1.91	.	.	.
CCOc1ccc(-c2nnn(CC(=O)Nc3ccccc3OC)n2)cc1OCC	0.0	-0.7	-0.774	9.38*	19984*	1640	+
Cc1ccc(NC(=O)Cc2nc(CSc3nnc(-c4ccc5c(c4)OCO5)o3)cs2)cc1	2.4	-0.2	0.00118	0.895	.	.	.
Cc1c(C#N)c2ccccc2n1CC(=O)O	12.0	3.2	.	0.0584	.	.	.
CCn1c(SCC(=O)N(Cc2ccccc2)C2CCS(=O)(=O)C2)nc2ccccc2c1=O (stereo not given)	5.5	2.1	0.0805	8.92*	13696*	.	+
COc1ccc(C(=O)CSc2nc3nc(C)cc(C)n3n2)cc1OC	-3.5	-0.1	1.23	10.7*	20980*	1924	+
CC(=O)OCC[N+](C)(C)C	-6.2	-8.4	-0.292	6.24*	6608*	1464	+
CCc1ccccc1-n1c(SCC(=O)Nc2ccc3c(c2)OCCO3)nc2[nH]ncc2c1=O	3.0	3.4	2.04	-0.739	.	.	.
Cc1cc(C(=O)NCCCN2CCN(c3cc(Cl)ccc3C)CC2)n(-c2ccccc2)n1	.	.	-0.295	.	.	.	.
C#CCNC(=O)C1=C[C@H](c2ccc(C(F)(F)F)cc2)C[C@H](OCc2ccc(CO)cc2)O1	.	.	-0.0137	.	.	.	.
CCOC(=O)N1CCN(C(=O)C(C)(C)Oc2ccc(Cl)cc2)CC1	-1.1	-5.3	0.806	1.91*	7408*	1572	i
SMILES	PKA kinase inh	ROCK2 blocker	hDAT+cocaine	D1 allo mod	D1 mod confirm	D1 ag no DA	Isoprot counter
COC(=O)C1=C(CCc2ccccc2)NC(=O)NC1c1ccc(Cl)cc1 (stereo not given)	.	.	1.42	.	.	.	.
CCc1nc2ccccc2c(C(=O)OC2CCOC2=O)c1C (stereo not given)	8.2	5.0	0.0467	5.38*	11292*	1608	+
CCCn1c(CCc2ccccc2)nnc1SCC(=O)N1CCOCC1	11.8	7.4	-0.268	3.23*	4772	1664	i
CCC(NC(C)C)C(O)c1ccc(O)c(O)c1 (stereo not given)	-0.2	4.2	-0.0739	12.7*	9904*	3836*	+
CC(=O)Oc1cc2cccc(OC(C)=O)c(=O)c2c(OC(C)=O)c1OC(C)=O	.	.	-0.546	.	.	.	.
CCCC(=O)OC1CC(C)N(C(=O)c2ccccc2)c2ccc(C)cc21 (stereo not given)	.	.	1.64	.	.	.	.
CCN1C(=O)N[C@H](c2ccccc2)C(C(C)=O)=C1C	.	.	-0.559	.	.	.	.
NC(=O)C1CCN(CC(=O)Nc2ccccn2)CC1	-0.6	0.4	.	0.0234	.	.	.
Cc1cc(Oc2ccccc2)nc(N)n1	-0.5	3.5	1.31	4.01*	9044*	.	+
CCn1nc(NC(=O)c2cccnc2)c2cc3ccccc3nc21	6.6	13.2	1.36	6.64*	7008*	1544	+
CCCSc1nc2c(=O)[nH][nH]c(=O)c2n1Cc1ccccc1	.	.	-0.0805	.	.	.	.
CCc1nnc(NC(=O)CSc2nc(C)c3c(c2C#N)CCCC3)s1	1.8	7.3	0.611	5.77*	11752*	.	+
COC(=O)Cn1nc(-c2ccccc2)c2ccccc21	4.6	3.8	-0.33	2.53*	5172	1632	i
CCOC(=O)C1=C(C)Nc2ncnn2C1/C=C/c1ccccc1 (stereo not given)	-3.6	-5.0	1.72	2.83*	11572*	1448	+
CC1(C)Cc2c(C#N)c(SCc3ccccc3)nc(N3CCOCC3)c2CO1	-7.0	-1.2	1.84	0.492	.	.	.
Cc1nc(NS(=O)(=O)c2ccccc2)sc1NC(=O)OC(C)C	4.4	6.8	-0.533	2.36*	4964	.	i
COc1ccc(C(=O)N2CCc3cc(OC)c(OC)cc3C2)cc1OC	-3.7	-5.6	0.484	3.7*	9712*	1376	+
C=CCn1c(SCC(=O)N2CCOCC2)nc2sc3c(c2c1=O)CCCC3	4.5	8.2	3.11*	3.44*	7424*	1576	+
CCOC(=O)c1nc(-c2ccccc2)oc1N(C)C	-5.7	-5.7	-0.602	4.04*	9692*	1608	i
CCN=C(N/N=C/c1ccc([N+](=O)[O-])cc1)SC	.	.	-0.133	.	.	.	.
COc1ccc(CN2C(=O)c3ccccc3C2C(=O)NCc2cccnc2)c(OC)c1 (stereo not given)	6.2	3.8	-0.691	-1.15	.	.	.
